The results in this text go back to PubChem BioAssay AID1347142 (National Center for Advancing Translational Sciences (NCATS), 2019).

Results filed as inconclusive are left out. Entries that show only a call come without a potency. The source made the active and inactive calls. The call rests on the fitted dose curve; in most records, active means well fitted inhibition curve with a large enough effect; inconclusive means small, poorly fitted or top-dose-only effect; inactive means no such curve, though single readings can be large or run the other way.
Further: nearly all actives have a fitted effect of over 80% in size.
Potency means the concentration at half of the fitted maximal effect.

N-terminal Xaa-Pro-Lys N-methyltransferase 1 (Homo sapiens), sequence (Q9BV86 whole entry, looked up): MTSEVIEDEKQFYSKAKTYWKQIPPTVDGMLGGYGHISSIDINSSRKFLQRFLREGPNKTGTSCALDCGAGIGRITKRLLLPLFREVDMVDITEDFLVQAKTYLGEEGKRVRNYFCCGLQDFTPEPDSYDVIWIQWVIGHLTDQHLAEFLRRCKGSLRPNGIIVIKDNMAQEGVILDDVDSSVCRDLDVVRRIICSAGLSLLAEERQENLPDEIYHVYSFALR

In the assay the target is N-terminal Xaa-Pro-Lys N-methyltransferase 1 (Homo sapiens) (UniProt Q9BV86). Put plainly: qHTS Assay for Inhibitors of N-terminal methyltransferase 1 (NTMT1): ThioGlo3 Assay Confirmatory Screen, Round 1. Particulars: NTMT1 SAHH-coupled ThioGlo3 fluorescence, 30 min; series mostly up to 56.8 µM. In a few lines:
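Human NTMT1 at 125 nM was preincubated 1 min at room temperature with compounds at various concentrations or 1 uM RCC1-6 control. Substrate mix (100 uM SAM, 10 uM SAHH, 15 uM ThioGlo3) was added, and fluorescence (Ex 340/Em 450 nm) was read at start and after 30 min, normalized to background.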
A general note: qHTS replaces the single test concentration by a dilution series.
On to `OC[C@H]1O[C@@H](n2cnc3c(N[C@H]4C[C@H]5CC[C@@H]4C5)ncnc32)[C@H](O)[C@@H]1O`, for which the Potency entry was “inactive”. `C[S+](CC[C@H](N)C(=O)O)C[C@H]1O[C@@H](n2cnc3c(N)ncnc32)[C@H](O)[C@@H]1O` (stereo not given in full): the Potency entry is “inactive”. Next, `CSc1nc(N)c2ncn([C@@H]3O[C@H](COP(=O)(O)OP(=O)(O)OP(=O)(O)O)C(O)[C@H]3O)c2n1` (stereo not given in full): 21.5 µM (active); `Nc1ncnc2c1ncn2C1CC(O)C(CO)O1` (stereo not given): “inactive”; `COc1cc2c(NC3CCN(C(C)C)CC3)nc(N3CCCN(C(C)C)CC3)nc2cc1OCCCN1CCCC1`: 27.1 µM (active). Take `COc1cc2c(NC3CCN(C(C)C)CC3)nc(N3CCC(F)(F)CC3)nc2cc1OCCCN1CCCCC1`: the Potency was 6.81 µM (active). Next, `COc1cc2c(NC3CCN(C(C)C)CC3)nc(N3CCC(N4CCCC4)CC3)nc2cc1OCCCN1CCCCC1`: 24.1 µM (active); `COc1cc2nc(N3CC[C@@H](N(C)C)C3)nc(NC3CC3)c2cc1OC`: “inactive”; `OC[C@H]1O[C@@H](n2cnc3c(NC4CCCC4)ncnc32)[C@H](O)C1O` (stereo not given in full): “inactive”. Next, `COc1cc2c(NC3CCN(CC4CCCCC4)CC3)nc(N3CCCN(C)CC3)nc2cc1OCCCN1CCCCC1`: 21.5 µM (active); `CC(C)N(CCCNC(=O)Nc1ccc(C(C)(C)C)cc1)C[C@H]1O[C@@H](n2cc(Br)c3c(N)ncnc32)[C@H](O)[C@@H]1O`: “inactive”; `COc1cc2nc(N3CCN(C)CC3)nc(N3CCOCC3)c2cc1OC`: 21.5 µM (active). Next, `OC[C@H]1O[C@@H](n2cnc3c(Nc4ccccc4)ncnc32)[C@H](O)[C@@H]1O`: “inactive”; `Nc1nc2c(ncn2[C@@H]2O[C@H](CO)[C@@H](O)[C@@H]2O)c(=O)[nH]1`: “inactive”. For the compound `NC(=S)c1ccc[n+]([C@@H]2O[C@@H](COP(=O)([O-])OP(=O)(O)OC[C@H]3O[C@@H](n4cnc5c(N)ncnc54)[C@H](OP(=O)(O)O)[C@@H]3O)C(O)C2O)c1` (stereo not given in full), the Potency result is “inactive”.

On to `NC(=O)c1ccc[n+]([C@@H]2O[C@H](COP(=O)([O-])OP(=O)(O)OC[C@H]3O[C@@H](n4cnc5c(N)ncnc54)[C@H](O)[C@@H]3O)[C@@H](O)[C@H]2O)c1`, for which the Potency entry is “inactive”. In the case of `CC(C)=CCNc1ncnc2c1ncn2[C@@H]1O[C@H](CO)[C@@H](O)[C@H]1O`, the Potency was 13.6 µM (active). On to `COc1cc2c(NC3CCN(C(C)C)CC3)nc(N3CCCN(CC4CCCCC4)CC3)nc2cc1OCCCN1CCCC1`, for which the Potency is 24.1 µM (active). With `COC(=O)c1ccc2c(c1)nc(NC(=O)c1ccccc1)n2CCCc1ccccc1`, the Potency result was “inactive”.

For the compound `COc1cc2nc(NC3CCN(C)CC3)nc(NC3CCN(C)CC3)c2cc1OC`, the Potency was 27.1 µM (active). As for `O=S(=O)(O)c1ccc(Nc2ncnc3c2ncn3[C@@H]2O[C@H](CO)[C@@H](O)[C@H]2O)cc1`, the Potency entry was “inactive”. Next, `Nc1ncnc2c1ncn2[C@@H]1O[C@H](COP(=O)(O)OP(=O)(O)OP(=O)(O)O)[C@@H](O)[C@H]1O`: “inactive”; `COc1cc2c(NC3CCN(C(C)C)CC3)nc(N3CCCCCC3)nc2cc1OCCCN1CCCCC1`: 24.1 µM (active); `COc1cc2nc(N3CCN(C)CC3)nc(NC3CCN(C)CC3)c2cc1OC`: 24.1 µM (active).

`COc1cc2c(NC3CCN(CC4CCCCC4)CC3)nc(N3CCCCC3)nc2cc1OCCCN1CCCCC1`: the Potency was 17.1 µM (active). Consider `Nc1nc(F)nc2c1ncn2[C@@H]1O[C@H](CO)[C@@H](O)[C@@H]1O`, for which the Potency result is “inactive”. For `COc1cc2c(NC3CCN(C(C)C)CC3)nc(N3CCCN(C)CC3)nc2cc1OCCOCCN1CCCC1`, the Potency was 27.1 µM (active). The value for `OCC1OC(n2cnc3c(NCc4ccco4)ncnc32)C(O)C1O` (stereo not given) was 19.2 µM (active); that for `CNc1ncnc2c1ncn2[C@H]1C[C@H](O)[C@@H](CO)O1` was “inactive”; that for `CNc1ncnc2c1ncn2[C@@H]1O[C@H](CO)[C@@H](O)[C@H]1O` was “inactive”. As to `COc1cc2c(NC3CCN(C4CCCCC4)CC3)nc(N3CCCCC3)nc2cc1OCCOCCN(C)C`, the Potency is 24.1 µM (active). Regarding `CNCCCOc1cc2nc(N3CCCN(C)CC3)nc(NC3CCN(C)CC3)c2cc1OC`, the Potency is 24.1 µM (active). Next, `COc1cc2c(NC3CCN(C)CC3)nc(N3CCCN(C)CC3)nc2cc1OCCOCCN1CCCC1`: 27.1 µM (active); `OC[C@@H]1O[C@H](n2cnc3c(SCc4ccccc4)ncnc32)[C@H](O)[C@H]1O`: “inactive”. In the case of `Nc1ncnc2c1ncn2[C@H]1O[C@H](CO)[C@@H](O)[C@@H]1O`, the Potency entry is “inactive”.
